# Assay outcomes (PubChem)
# GALC G270D act – A Novel Cell-Based Assay to Identify Small Molecules for B -Galactocerebrosidase; actives 0.1% (n = 45,000); Potency, µM (titrated, usually from 57.5 µM), usual class: activators; 145M-Twi-hGALC-G270D cells (Twitcher mouse brain line with human GALC G270D), HMU-beta-Gal fluorescence, 48 h; P54803; note: potency is the fitted concentration of half-maximal effect; 0% is about no effect; nearly all actives have a fitted effect of over 65% in size
#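 Mutant human GALC (G270D), stably expressed in a Twitcher mouse brain cell line lacking endogenous GALC, is measured in live-treated cells via 6-hexadecanoylamino-4-methylumbelliferyl-β-galactoside hydrolysis (0.1 mM final, pH 5.2) with fluorescent detection.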
# FH mod – Identification of activators of human fumarate hydratase by quantitative high-throughput screening; FH coupled MDH/diaphorase resazurin fluorescence, 15 min; Potency, µM (doses to about 79.9 µM), inactives show top-dose activity change, negative = inhibition, usual class: inhibitors; actives 0.22% (n = 54,000); AID 1347055, 2019; note: potency is the fitted concentration of half-maximal effect; % is set by controls: 0 for no effect and ±100 for the full control effect; the screen sought activators but most active calls are inhibition curves; nearly all actives have a fitted effect of over 45% in size
# DRV1 agonist – qHTS for Agonists of Human Resolvin D1 Receptor DRV1; Probable G-protein coupled receptor 32 (Homo sapiens), O75388; CHO-K1 GPR32 beta-arrestin PathHunter luminescence, 90 min; zero percent set by DMSO-only wells; activation, % at 76.9 µM; actives 2.5% (n = 48,000);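 active = activation of at least 60% and not above a set upper limit, about 1 call in 100 departs from these limits; inconclusive = activation of 40% to 60%, or above that upper limit; inactive = activation under 40%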; note: 0% is about no effect
# Target sequence (O75388 whole entry, looked up): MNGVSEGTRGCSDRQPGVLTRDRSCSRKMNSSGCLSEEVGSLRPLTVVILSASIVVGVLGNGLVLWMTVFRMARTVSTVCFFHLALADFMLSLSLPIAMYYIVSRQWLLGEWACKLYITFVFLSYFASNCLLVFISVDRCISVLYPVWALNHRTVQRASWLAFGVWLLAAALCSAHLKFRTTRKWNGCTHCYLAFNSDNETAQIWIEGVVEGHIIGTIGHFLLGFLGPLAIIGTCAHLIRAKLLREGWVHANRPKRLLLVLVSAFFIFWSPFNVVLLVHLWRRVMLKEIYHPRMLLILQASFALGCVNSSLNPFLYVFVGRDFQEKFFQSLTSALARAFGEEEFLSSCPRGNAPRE
#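 Agonism was scored as beta-arrestin recruitment to ProLink-fused GPR32 in stably transfected CHO-K1 cells, giving a chemiluminescent beta-Gal signal; compounds were incubated 90 min at 37 °C.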
# B2AR arrestin ag – qHTS assay of beta-arrestin-biased ligands of beta2-adrenergic receptor: NCGC Sytravon Library Screen | Beta-2 adrenergic receptor (Homo sapiens), P07550 | HTLA Tango cells, beta-arrestin recruitment, luciferase luminescence, 18 h | 44,000 tested, under 10 active | Potency, µM (titrated, usually from 46.1 µM), hits mostly activators | AID 1347077, 2019;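 note: potency is the fitted concentration of half-maximal effect; 0% = DMSO and full agonism = EC100 isoproterenol or metaproterenol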
#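 Tango cell line, 1% FBS DMEM; cpd titration up to 46 microM; 18 hr, 37 degrees C, 5% CO2. Luciferin/ATP substrate mix added, 15 min RT, luminescence. %Activity, CRC fitting, curve-class categorization.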
# The depositor's hits bear a star; i = inactive; ? = inconclusive; . = no result given; ! = not active in a repeat; [ ] = another dose, or the depositor's remark. Compounds with a hit are over-represented: about 2.8% of the library has one in this group of screens. Unless noted, calls come from the whole dose curve; as a rule, active = well fitted curve in the direction sought with a large enough effect; inconclusive = small, poorly fitted or top-dose-only effect, or another doubt; inactive = no such curve, though single readings can be large; an effect the other way counts as inactive or inconclusive.
SMILES,GALC G270D act,FH mod,DRV1 agonist,B2AR arrestin ag
Cc1ccc(NC(=O)Nc2cccc(C)n2)cc1,i,-0.6%,64.5*,i
COc1ccccc1-c1nnc(SCC(=O)c2ccc(F)cc2)n1-c1ccccc1,i,-21.3%,69.9*,i
COc1ccc(OCC(=O)Nc2cc(-c3cccc(Cl)c3)nn2-c2ccccc2)cc1,i,-4.6%,100.2*,i
Cc1ccc2nc3c(cc(C(=O)NC4CCCC4)c(=N)n3C(C)C)c(=O)n2c1,i,-14.6%,-6.4,i
Cc1ccc(NC(=O)CC(C)S(=O)(=O)c2ccc3c(c2)NC(=O)CO3)c(C)c1 (stereo not drawn),i,-19.0%,73.9*,i
CCCN1C[C@H](CSC)C[C@@H]2c3cccc4[nH]cc(c34)C[C@H]21,i,0.4%,79.4*!,.
Cc1cc(F)ccc1-c1nc(NCCN=C(N)NC#N)nc2c1ccc(=O)n2-c1c(F)cccc1F,.,-10.3%,.,.
Cc1cc(C)cc(NC(=O)Cn2nnc(C(=O)Nc3cc(C)cc(C)c3)c2N)c1,i,-17.3%,83.6*,i
C=CC(C)(C)c1[nH]c2ccccc2c1C[C@@H]1NC(=O)[C@H](Cc2c[nH]c3ccccc23)NC1=O,.,-2.5%[53.3 µM],.,.
COc1cc(NC(=O)CSc2nc(-c3ccco3)cc(C(F)(F)F)n2)cc(OC)c1OC,i,-9.1%,6.6,i
COc1ccc(NS(=O)(=O)c2sc3ccc(Cl)cc3c2C)cc1N1CCNCC1,.,-13.4%,.,.
CN(C)c1ccc(CNC(=O)Cn2c(=O)oc3cc(S(=O)(=O)N4CCCCCC4)ccc32)cc1,i,-6.2%,112.7*,i
NC(=O)CSc1nc2ccc(NC(=O)COc3ccccc3)cc2s1,i,-4.7%,69.7*,i
CC(C)n1c(=N)c(C(=O)NCc2cccnc2)cc2c(=O)n3ccccc3nc21,3.98µM*,4.6%,-6.7,i
CC(C)=CC[C@H]1O[C@]2(O)C([C@H]3CCC4[C@@]5(C)CC[C@H](O[C@@H]6O[C@H](CO)[C@H](O)[C@H](O[C@@H]7O[C@H](CO)[C@@H](O)[C@H](O)[C@H]7O)[C@H]6O[C@@H]6O[C@@H](C)[C@H](O)[C@@H](O)[C@H]6O)C(C)(C)C5CC[C@@]4(C)[C@]3(C)[C@H]2O)[C@@]1(C)O (stereo partly drawn),.,-0.2%[20.6 µM],.,.
Cc1ccc(NS(=O)(=O)c2ccc3c(c2)NC(=O)CCS3)c(Br)c1,i,-10.7%,119.9*,i
CCNC(=O)N1CCN(CCCC(c2ccc(F)cc2)c2ccc(F)cc2)CC1,i,-29.7%[53.3 µM],112.4*!,.
CC[C@@H](C)Nc1cc(C(=O)NC2CC3CC[C@@H](C2)N3c2ccc(C(=O)C3CC3)cn2)c(C)cc1C(N)=O (stereo partly drawn),.,-11.1%,.,.
O=C(CS(=O)(=O)c1cccc2nsnc12)N1CCN(c2ccccc2F)CC1,i,-30.5%,-15.1,?
CC(O)(C(=O)O)C1CCC2(C)C1CCC1(C)C2CCC2C3(C)CCC(O)C(C)(COC4OC(CO)C(O)C(O)C4O)C3CCC21C (stereo not drawn),.,-0.4%[20.6 µM],.,.
C=CCc1ccccc1OCCSc1nc(-c2cccs2)nc2cc(=O)[nH]n12,.,.,85.6*,i
COc1ccc(-c2cc(C(=O)N3CCN(c4ccccc4OC)CC3)c3cc(C(C)C)ccc3n2)cc1,i,-25.6%,4.2,i
COC(=O)c1ccc(NC(=O)c2cc3cc(C)ccc3n2C)cc1,i,3.0%,-5.4,i
Cc1ccc(NC(=O)CN2C(=O)COc3ccc(S(=O)(=O)NC4CCCC4)cc32)cc1Cl,i,-20.4%,106.4*,i
CCN(c1ccccc1)S(=O)(=O)c1ccc2[nH]cc(C(=O)NCc3ccc(C)cc3)c(=O)c2c1,i,-0.7%,62.8*,i
SMILES,GALC G270D act,FH mod,DRV1 agonist,B2AR arrestin ag
O=c1cc(-c2ccccc2)oc2ccccc12,i,-15.4%,62.3*,.
O=S(=O)(Nc1nc2n(n1)C(c1ccc(F)cc1)C=C(c1ccccc1)N2)c1ccccc1 (stereo not drawn),i,-5.7%,96.0*,i
Cc1c(C(=O)N2CCOc3ccc(-c4ccc(N)nc4)cc3C2)ccc(S(C)(=O)=O)c1F,.,4.6%,.,.
C=C1[C@@H]2[C@H]3OC(=O)C(=C)[C@@H]3CC[C@@](C)(O)[C@@H]2C[C@@H]1O[C@@H]1O[C@H](CO)[C@@H](O)[C@H](O)[C@H]1O,.,0.1%[53.3 µM],.,.
Cc1ccc(N2CC(c3nc(-c4ccc(Cl)cc4)no3)CC2=O)cc1F (stereo not drawn),i,-5.0%,6.1,i
CCn1c(=O)cc(OCC(=O)NCc2ccccc2OC)c2ccccc21,i,-13.8%,118.0*,i
O=C(COc1ccccc1)NC1CC(=O)N(c2ccc3c(c2)OCCO3)C1 (stereo not drawn),i,1.7%,-1.3,i
CC(C)C(N)C(=O)OCC(CO)OCn1cnc2c(=O)[nH]c(N)nc21 (stereo not drawn),.,15.3%,.,.
CCN(CC)S(=O)(=O)c1ccc2c(c1)N(CC(=O)N1CCN(c3cc(Cl)ccc3C)CC1)C(=O)CO2,i,1.3%,-8.1,i
O=C(O)c1ccc(-c2c[nH]c3ncc(-c4ccccc4)cc23)cc1C1CCCC1,.,31.6µM*!,.,.
CCCc1ccc(OCC(=O)N(Cc2nc(-c3cccnc3)no2)C(C)C)cc1,.,2.1%,.,.
CCCc1c(OCCCCc2nn[nH]n2)ccc(C(C)=O)c1O,i,-5.4%[53.3 µM],86.6*,.
C=C1C(=O)O[C@@H]2C(OC(=O)/C(C)=C\C)/C(C)=C\C(=O)/C=C(\C)C[C@H](O)[C@@H]12 (stereo partly drawn),.,-0.5%[53.3 µM],.,.
COc1ccc(CCNC(=O)CSc2cn(CCNC(=O)c3ccc(OC)c(OC)c3)c3ccccc23)cc1OC,i,-15.7%,7.1,i
Clc1cccc(-n2ncc3c(NCCCN4CCOCC4)ncnc32)c1,i,-4.7%,84.6*,i
Cc1ccc2c(CNCc3cccs3)c(C(=O)O)n(Cc3ccc(F)cc3)c2c1,i,?,91.9*,i
COC(=O)CSc1nnc2n(-c3ccccc3)c(=O)c3c4c(sc3n12)COC(C(C)C)C4 (stereo not drawn),i,-14.2%,64.6*,i
O=C(O)c1cc(-c2ccccc2)nc2ccccc12,i,7.0%,-25.1,.
COc1ccc(-c2nc(CNC(=O)Nc3ccccc3)c(C)o2)c(OC)c1,i,4.3%,64.7*,i
CCc1cccc(NC(=O)Nc2cn(C)c(=O)c3ccccc23)c1,i,?,-58.9,i
CC/C=C\CC1C(=O)CCC1CC(=O)OC (stereo not drawn),.,-0.2%,.,.
O=C(Cn1c(=O)nc(-c2ccccc2)c2cc(Cl)ccc21)NCCCc1ccccc1,i,-8.9%,94.2*,i
CN(C)CC1CCn2cc(c3ccccc32)C2=C(C(=O)NC2=O)c2cn(c3ccccc23)CCO1 (stereo not drawn),.,-0.4%,.,.
